Drawing on paper PMC9911399, “Two distinct binding modes provide the RNA-binding protein RbFox with extraordinary sequence specificity”, this text covers binding signal for 22 molecules.

To fix the notation:
T1: RBFOX1 RRM RbFoxmut (Fox-RRM*) (Homo sapiens, UniProt Q9NWB1 109-208, R118D;E147R;N151S;E152T)
T1 sequence: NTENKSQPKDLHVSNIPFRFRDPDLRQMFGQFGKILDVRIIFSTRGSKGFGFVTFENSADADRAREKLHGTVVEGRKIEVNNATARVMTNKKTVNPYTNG

B1: UGUCGUC (DNA:RNA)
RNA: GGGAGACCGGAAUUCAGAUUGUCCUGUCGUCUUAAAUCCCGUCGUAGCCACCA
DNA 1: CAATCTGAATTCCGGTCTCCC
DNA 2: TGGTGGCTACGACGGGATT
B2: UGGUCUG (DNA:RNA)
RNA: B1 RNA with U27G, C28U, G29C, C31G
DNA 1: CAATCTGAATTCCGGTCTCCC
DNA 2: TGGTGGCTACGACGGGATT
B3: UGUCUUG (DNA:RNA)
RNA: B1 RNA with G29U, C31G
DNA 1: CAATCTGAATTCCGGTCTCCC
DNA 2: TGGTGGCTACGACGGGATT
B4: UGCUGUC (DNA:RNA)
RNA: B1 RNA with U27C, C28U
DNA 1: CAATCTGAATTCCGGTCTCCC
DNA 2: TGGTGGCTACGACGGGATT
B5: UGUCUGG (DNA:RNA)
RNA: B1 RNA with G29U, U30G, C31G
DNA 1: CAATCTGAATTCCGGTCTCCC
DNA 2: TGGTGGCTACGACGGGATT
B6: UCCUGUC (DNA:RNA)
RNA: B1 RNA with G26C, U27C, C28U
DNA 1: CAATCTGAATTCCGGTCTCCC
DNA 2: TGGTGGCTACGACGGGATT
B7: UGUUGUC (DNA:RNA)
RNA: B1 RNA with C28U
DNA 1: CAATCTGAATTCCGGTCTCCC
DNA 2: TGGTGGCTACGACGGGATT
B8: UGUCUUC (DNA:RNA)
RNA: B1 RNA with G29U
DNA 1: CAATCTGAATTCCGGTCTCCC
DNA 2: TGGTGGCTACGACGGGATT
B9: UGGUCGC (DNA:RNA)
RNA: B1 RNA with U27G, C28U, G29C, U30G
DNA 1: CAATCTGAATTCCGGTCTCCC
DNA 2: TGGTGGCTACGACGGGATT
B10: CCGAUCU (DNA:RNA)
RNA: GGGAGACCGGAAUUCAGAUUGUCCCCGAUCUUUAAAUCCCGUCGUAGCCACCA
DNA 1: CAATCTGAATTCCGGTCTCCC
DNA 2: TGGTGGCTACGACGGGATT
B11: CACUUGA (DNA:RNA)
RNA: B10 RNA with C26A, G27C, A28U, C30G, U31A
DNA 1: CAATCTGAATTCCGGTCTCCC
DNA 2: TGGTGGCTACGACGGGATT
B12: CACUUAG (DNA:RNA)
RNA: B10 RNA with C26A, G27C, A28U, C30A, U31G
DNA 1: CAATCTGAATTCCGGTCTCCC
DNA 2: TGGTGGCTACGACGGGATT
B13: GAAAGCU (DNA:RNA)
RNA: B10 RNA with C25G, C26A, G27A, U29G
DNA 1: CAATCTGAATTCCGGTCTCCC
DNA 2: TGGTGGCTACGACGGGATT
B14: CAGCAUU (DNA:RNA)
RNA: B10 RNA with C26A, A28C, U29A, C30U
DNA 1: CAATCTGAATTCCGGTCTCCC
DNA 2: TGGTGGCTACGACGGGATT
B15: UUAAACA (DNA:RNA)
RNA: B10 RNA with C25U, C26U, G27A, U29A, U31A
DNA 1: CAATCTGAATTCCGGTCTCCC
DNA 2: TGGTGGCTACGACGGGATT
B16: CCUGGCA (DNA:RNA)
RNA: B10 RNA with G27U, A28G, U29G, U31A
DNA 1: CAATCTGAATTCCGGTCTCCC
DNA 2: TGGTGGCTACGACGGGATT
B17: AUGCAUA (DNA:RNA)
RNA: B1 RNA with U25A, G26U, U27G, G29A, C31A
DNA 1: CAATCTGAATTCCGGTCTCCC
DNA 2: TGGTGGCTACGACGGGATT
B18: AUGCAGA (DNA:RNA)
RNA: B10 RNA with C25A, C26U, A28C, U29A, C30G, U31A
DNA 1: CAATCTGAATTCCGGTCTCCC
DNA 2: TGGTGGCTACGACGGGATT
B19: GUCCAUC (DNA:RNA)
RNA: B1 RNA with U25G, G26U, U27C, G29A
DNA 1: CAATCTGAATTCCGGTCTCCC
DNA 2: TGGTGGCTACGACGGGATT
B20: AUCCAUC (DNA:RNA)
RNA: B1 RNA with U25A, G26U, U27C, G29A
DNA 1: CAATCTGAATTCCGGTCTCCC
DNA 2: TGGTGGCTACGACGGGATT
B21: AUGCAUG (DNA:RNA)
RNA: B1 RNA with U25A, G26U, U27G, G29A, C31G
DNA 1: CAATCTGAATTCCGGTCTCCC
DNA 2: TGGTGGCTACGACGGGATT
B22: AUGCAUC (DNA:RNA)
RNA: B1 RNA with U25A, G26U, U27G, G29A
DNA 1: CAATCTGAATTCCGGTCTCCC
DNA 2: TGGTGGCTACGACGGGATT

Changes are numbered by the printed parent chain; changes in the protein carry UniProt numbers. Whole data set: some 16,000 sequences, median “ka relative to ugcaugu” near 0.096, cut for the highest 2% near 0.35. The list comes from a sample in which the highest values are over-represented; it also holds similar and randomly drawn sequences.

In this experiment the target is T1, RBFOX1 RRM RbFoxmut (Fox-RRM*). As to the kind of experiment: EMSA; HiTS-Eq, 1 nM pool, 10 min; buffer printed only for the single-RNA assays: 10 mM Tris pH 7.5, 150 mM NaCl, 3.4 mM EDTA, 0.001% NP-40, 30 C. Particulars: tags: His6 N-terminal (pET28a); label: 5' 32P. In short, it runs like this:
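Purified wild-type or mutant RbFox RRM at increasing concentrations was equilibrated with 1 nM of 5′-radiolabelled RNA carrying 7 randomized nucleotides for 10 min in 50 µL. Unbound RNA was separated by 8% native PAGE and sequenced. Relative association constants came from read-count changes of each RNA species compared with the control reaction, normalised to the cognate motif.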
A general note: Mobility shift assays separate free from complexed probe on a gel.
Take B1: the binding signal was 0.119 KA relative to UGCAUGU.

Regarding B2, the binding signal was 0.374 KA relative to UGCAUGU.

In the case of B3, the binding signal was 0.674 KA relative to UGCAUGU.

Consider B4, for which the binding signal is 0.331 KA relative to UGCAUGU.

B5: the binding signal is 0.196 KA relative to UGCAUGU.

B6: the binding signal was 0.164 KA relative to UGCAUGU.

B7: the binding signal is 0.468 KA relative to UGCAUGU.

As for B8, the binding signal is 0.201 KA relative to UGCAUGU.

B9: the binding signal was 0.114 KA relative to UGCAUGU.

Take B10: the binding signal was 0.0341 KA relative to UGCAUGU.

As for B11, the binding signal is 0.114 KA relative to UGCAUGU.

In the case of B12, the binding signal was 0.16 KA relative to UGCAUGU.

As for B13, the binding signal is 0.0545 KA relative to UGCAUGU.

Take B14: the binding signal was 0.107 KA relative to UGCAUGU.

Turning to B15, the binding signal is 0.0699 KA relative to UGCAUGU.

Regarding B16, the binding signal is 0.148 KA relative to UGCAUGU.

As to B17, the binding signal is 0.161 KA relative to UGCAUGU.

For B18, the binding signal is 0.125 KA relative to UGCAUGU.

In the case of B19, the binding signal was 0.0764 KA relative to UGCAUGU.

Turning to B20, the binding signal was 0.1 KA relative to UGCAUGU.

With B21, the binding signal is 0.951 KA relative to UGCAUGU.

As to B22, the binding signal was 0.446 KA relative to UGCAUGU.
